The values that follow come from PubChem BioAssay AID504766 (The Scripps Research Institute Molecular Screening Center, 2011).

SMILES strings stand for the structures. About 3,400 (1%) of roughly 340,000 compounds were called active.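 How the source made its calls: active means inhibition above the mean over all tested compounds plus 3 SD (cut at about 4.2% in these data); inactive means the rest.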 Shown is part of a subset that was picked to be rich in actives.

For this assay, the target named is Nuclear receptor subfamily 0 group B member 1 (Homo sapiens) (UniProt P51843). Briefly: relief of DAX1 transcriptional repression – cell-based, HEK293, Gal4-DAX1, luciferase luminescence, primary screen (AID 504766).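 Further: 0% = DAX1-transfected cells with DMSO and 100% = empty-vector control cells with DMSO; inhibition shows as a rise in luminescence from relieved DAX1 repression.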 The note with it: HEK293 Gal4-DAX1 luciferase reporter, at 6.75 µM, active compounds read high. A general note: In a reporter assay the amount or activity of a reporter protein is the signal.
Nuclear receptor subfamily 0 group B member 1 (Homo sapiens), sequence (P51843 207-470 limits assumed): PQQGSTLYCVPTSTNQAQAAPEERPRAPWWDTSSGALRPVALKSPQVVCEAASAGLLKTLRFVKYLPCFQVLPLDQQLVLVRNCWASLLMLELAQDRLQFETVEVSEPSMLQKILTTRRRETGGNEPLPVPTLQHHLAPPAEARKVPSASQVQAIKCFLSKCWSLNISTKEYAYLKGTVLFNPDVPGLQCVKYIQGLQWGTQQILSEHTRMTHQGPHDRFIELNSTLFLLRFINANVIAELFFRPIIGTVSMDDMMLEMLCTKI
As a reminder, the inhibition is the change of the read-out against control, counted positive when it falls. Regarding `CN1CCN(c2nc(Nc3ccc(O)cc3)nc3ccccc23)CC1`, the inhibition was 0.71% (inactive).
Regarding `COc1ccc(N(C(=O)CNC(=O)c2ccco2)C(C(=O)NCC2CCCO2)c2ccccc2)cc1Cl` (centres undefined), the inhibition is 0.19% (inactive).
In the case of `CCn1c(SCC(=O)Nc2ccc3c(c2)OCCO3)nnc1C(C)C` it was 2.27% (inactive); in that of `Cn1c(SCC(=O)Nc2cccc(NC(=O)c3cccs3)c2)nnc1-c1ccncc1`, -0.64% (inactive).
In the case of `CC1(C)COC(c2cccn2Cc2ccccc2Cl)=N1` it was 5.28% (active); in that of `COCCCn1c(C(=O)NC2CCCCC2)cc2c(=O)n3cccc(C)c3nc21`, -1.22% (inactive).
Next, `O=C(OCc1ccccc1)N1CCC2CC1c1cc(N3CCN(S(=O)(=O)c4cc(Cl)cc(Cl)c4)CC3)ccc12` (centres undefined): 1.86% (inactive); `CC1(C)CC(=O)C(CC(=O)N2CCC(Cc3ccccc3)CC2)C(=O)C1`: 3.82% (inactive); `CC1(C)CC(=O)C=C(c2ccc(COC(=O)c3cc(F)cc(F)c3)cc2)C1=O`: -0.88% (inactive).
Consider `Cc1ccc(CCNC(=O)CN2C(=O)CSc3ccc(S(=O)(=O)N4CCOCC4)cc32)cc1`, for which the inhibition was 0.18% (inactive).
In the case of `O=C(Cc1ccc([N+](=O)[O-])cc1)NCCS(=O)(=O)N1CCN(c2ccccc2)CC1` it was -0.22% (inactive); in that of `C[C@H]1CN([C@@H](C)CO)C(=O)CCCn2nncc2CO[C@@H]1CN(C)Cc1ccc(Oc2ccccc2)cc1`, -1.44% (inactive).
Next, `O=C(Nc1ccc2nccnc2c1)c1ccco1`: 5.48% (active); `CC(CCc1ccccc1)NC(=O)c1ccc(Br)o1` (centres undefined): -0.46% (inactive).
In the case of `Cc1c(NC(=O)COC(=O)/C=C/c2cccc(F)c2)c(=O)n(-c2ccccc2)n1C` it was -0.66% (inactive).
Turning to `CSC1=NN(c2ccccc2)CN(c2ccccc2)N1C`, the inhibition is 0.33% (inactive).
With `Cc1noc(C)c1S(=O)(=O)N(C)C[C@H]1OCCCC[C@@H](C)Oc2ccc(NC(=O)CCCN(C)C)cc2C(=O)N([C@H](C)CO)C[C@@H]1C`, the inhibition was 0.48% (inactive).
In the case of `O=C(O)C1CCCN1c1nc(Cl)ccc1[N+](=O)[O-]` (centres undefined), the inhibition was -0.69% (inactive).
In the case of `COc1ccc(C(=O)O/N=C(\N)c2ccccn2)cc1[N+](=O)[O-]`, the inhibition was 4.71% (active).
In the case of `Cc1ccc(C(=O)N[C@H](C(=O)N2CCN(c3ncccn3)CC2)C(C)C)cc1` it was 1.36% (inactive).
In the case of `CNC(=O)C[C@H]1C(=O)N(c2ccc(OC)cc2)C[C@@H]1Cc1ccccc1` it was 0.14% (inactive); in that of `CC1CC(NC(=S)N(C)C)CC(C)(C)C1` (centres undefined), 1.5% (inactive).
Next, `Brc1ccc(C2CC(c3ccccc3)=Nc3ccccc3N2)cc1` (centres undefined): 4.28% (active); `C[C@@H]1CN([C@H](C)CO)C(=O)CCCn2cc(nn2)CO[C@H]1CN(C)S(=O)(=O)c1ccc(Oc2ccccc2)nc1`: 0.73% (inactive).
For `CC(C)(C)NC(=O)NCc1ccco1`, the inhibition was 4.44% (active).
As to `Cc1cccc(C)c1OCC(=O)NC(Cc1c[nH]c2ccccc12)C(=O)O` (centres undefined), the inhibition was 0.88% (inactive).
Next, `COc1ccc(NC(=O)C(C)SCc2ccccc2)cc1` (centres undefined): 6.52% (active); `CCc1ccccc1NC(=O)CN1CCN(C(=O)c2cc(C3CC3)nn2-c2ccccc2)CC1`: -0.77% (inactive); `Cc1ccccc1NC(=O)Cc1nc(COC(=O)C(C)(C)Oc2ccc(Cl)cc2)cs1`: -0.05% (inactive).
Consider `OCCC1CN(Cc2ccccc2-c2ccco2)CCN1Cc1ccsc1` (centres undefined), for which the inhibition is -0.73% (inactive).
For `CCC(C)(C)NC(=O)C(c1ccc(O)cc1)N(C(=O)Cn1nnc2ccccc21)c1ccc(NC(C)=O)cc1` (centres undefined), the inhibition is 0.14% (inactive).
As to `Nc1nnc(SCC(=O)Nc2ccc3nc(SCC(=O)Nc4ccccc4)sc3c2)s1`, the inhibition is -3.13% (inactive).
Next, `Cc1ccc(N2CC(C(=O)Nc3ccc(S(=O)(=O)N4CCCC4)cc3)CC2=O)cc1C` (centres undefined): -0.34% (inactive); `O=Cc1ccc(OCc2cn3ccccc3n2)cc1`: 7.12% (active); `C[C@H](CO)N1C[C@H](C)[C@H](CN(C)C(=O)Nc2ccc3c(c2)OCO3)Oc2ncc(Br)cc2C1=O`: 2.47% (inactive).
With `CC1(C)C2CCC1(C)C(OC(=O)CCn1ccnc1)C2` (centres undefined), the inhibition was 0.23% (inactive).
Next, `Cc1ccc(S(=O)(=O)N2C[C@H]3n4c(=O)ccc(=O)n4C[C@H](OC(=O)NC4CCCC4)[C@@]3(O)C2)cc1`: 0.12% (inactive); `O=C(Nc1ccc(S(=O)(=O)N2CCCCC2)cc1)C1CC(=O)N(c2ccc(F)cc2)C1` (centres undefined): -1.03% (inactive); `COc1ccc(-n2nc(C(=O)NCC(=O)N3CCC(C(N)=O)CC3)c3ccccc3c2=O)cc1OC`: 5.14% (active).
In the case of `CC1CC(=NNC(=O)C2COc3ccccc3O2)CC(C)(C)C1` (centres undefined) it was 0.05% (inactive).
Next, `CC1=C(C(=O)N2CCOCC2)CC(CC(=O)NCC2CCCCC2)C(=O)N1Cc1ccc(F)cc1` (centres undefined): 0.65% (inactive); `CNC(=O)C[C@H]1C(=O)N(Cc2ccccc2)C[C@@H]1CSC`: 0.53% (inactive); `O=C(COC(=O)c1cncc(Br)c1)Nc1ccc(S(=O)(=O)N2CCOCC2)cc1`: 1.32% (inactive).
For the compound `CN(c1ccccc1)S(=O)(=O)c1ccc(C(=O)NCc2cccnc2)cc1`, the inhibition is -0.1% (inactive).
Next, `COc1ccc(S(=O)(=O)N2CCN(CC(=O)N3CCNC3=O)CC2)cc1OC`: 0.75% (inactive); `Cc1nc(-c2ccccc2)sc1C(=O)/C=C/c1ccccc1`: 5.32% (active).
Next, `COc1cc2nnn(-c3ccncc3)c2cc1OC`: 1.02% (inactive); `CC(=O)OCC(COC(C)=O)OC(C)=O`: -0.24% (inactive).
Next, `COc1ccc(N2CCN(C(=O)C3CCN(C(=O)c4ccccc4Cl)CC3)CC2)cc1`: -0.89% (inactive).
As for `O=C(NNC(=O)c1ccc2ccccc2c1)c1ccc(Cl)cc1`, the inhibition is -1.29% (inactive).
With `Oc1ccccc1-c1cc(-c2ccc(Cl)cc2)n[nH]1`, the inhibition was 3.28% (inactive).
As for `CC(C)(CNC(=O)c1cc(=O)[nH]c2ccccc12)N1CCOCC1`, the inhibition was -0.11% (inactive).
In the case of `O=C(NCc1nnnn1-c1ccc(Cl)cc1)c1ccc([N+](=O)[O-])o1` it was 0% (inactive); in that of `O=[N+]([O-])c1ccc(C(S(=O)(=O)Cc2ccccc2)S(=O)(=O)Cc2ccccc2)cc1`, 1.99% (inactive); in that of `COc1ccc(C(=O)Nc2nncs2)c(OC)c1`, 5.95% (active).
Next, `O=C(Nc1cccc(C(=O)O)c1)/C(=C\c1ccccc1)NC(=O)c1ccc(Br)o1`: 1.84% (inactive); `COCCCN1C(=O)C(CC(=O)NCc2cccs2)CC(C(=O)N2CCOCC2)=C1C` (centres undefined): 1.28% (inactive).
Next, `COc1cc(-c2nnc(NC(=O)CS(=O)(=O)c3ccc(Cl)cc3)o2)cc(OC)c1OC`: 0.2% (inactive); `COCOCCn1cc(CN2CCS(=O)(=O)N(Cc3ccc(-c4ccccc4)cc3)C(CC(C)C)C2=O)nn1` (centres undefined): -1.62% (inactive); `O=C(NCCc1ccco1)c1ccc(OCc2cn3ccccc3n2)cc1`: 0.65% (inactive).
For `COc1ccc(NC(=O)CCC(=O)N2CCN(S(=O)(=O)c3ccc(C)cc3)CC2)c(OC)c1`, the inhibition was -2% (inactive).
Turning to `O=Cc1cn(CCOc2ccc(F)cc2)c2ccccc12`, the inhibition is -0.3% (inactive).
With `CCN(Cc1ccncc1)C(=S)Nc1ccccc1C`, the inhibition is 0.81% (inactive).
In the case of `Cc1[nH]c2ccccc2c1C(=O)C(=O)NCc1nnnn1-c1cccc(F)c1` it was -0.63% (inactive); in that of `COCCNC(=O)CSc1nc(N)c(NC(=O)c2ccco2)c(=O)[nH]1`, 0.48% (inactive).
Next, `CN1CCN(C(=O)CCc2nc(-c3ccc(Cl)cc3)no2)CC1`: 5.55% (active); `CN1CCN(/N=C/c2ccc(C#N)cc2)CC1`: 2.94% (inactive).
In the case of `COc1ccc(NC(=O)CSc2nnnn2-c2cccc(OC)c2)cc1` it was 0.03% (inactive).
Consider `Cn1nc(-c2ccccc2)c2cc([N+](=O)[O-])ccc21`, for which the inhibition is 0.55% (inactive).
In the case of `COc1ccc(CN2C(=O)C(CC(=O)NCCN3CCOCC3)CC(C(=O)N(C(C)C)C(C)C)=C2C)cc1` (centres undefined) it was -0.44% (inactive).
Regarding `COCC1CCCCN1C(=O)c1cc(COc2ccc(C)c(C)c2)on1` (centres undefined), the inhibition was 2.51% (inactive).
In the case of `COc1ccc(OC)c(/C=C/C(=O)OCC(=O)Nc2ccc3c(c2)OCCO3)c1`, the inhibition was 0.21% (inactive).
Turning to `C[C@H]1CN([C@@H](C)CO)C(=O)CCCn2cc(nn2)CO[C@@H]1CN(C)S(=O)(=O)c1cccs1`, the inhibition was -0.09% (inactive).
Next, `C[C@@H]1CCCCO[C@H](CN(C)Cc2ccccc2)[C@@H](C)CN([C@H](C)CO)C(=O)c2cc(NS(=O)(=O)c3ccc(Cl)cc3)ccc2O1`: -0.88% (inactive); `Cc1nc(-c2nnc(SCC(=O)Nc3cc(C(F)(F)F)cc(C(F)(F)F)c3)n2C)cs1`: 6.44% (active); `O=C(Nc1cc(S(=O)(=O)N2CCOCC2)ccc1Cl)c1cc(=O)c2ccccc2o1`: -1.1% (inactive).
In the case of `O=C(CCC(=O)c1cccs1)Nc1nc2ccccc2s1` it was 0.63% (inactive); in that of `CCN1CCCC1CNC(=O)c1ccc2c(c1)NC(=O)/C(=C\c1ccccc1F)S2` (centres undefined), 1.21% (inactive); in that of `O=C(Nc1sc2c(c1C(=O)O)CCC2)c1ccccc1F`, 0.36% (inactive).
On to `COc1cc2[nH]c(=S)n(Cc3ccc(F)cc3)c(=O)c2cc1OC`, for which the inhibition is -0.72% (inactive).
Next, `COC(=O)C1NN=C(C(=O)c2ccc(Br)cc2)C1c1cccc(Br)c1` (centres undefined): 5.4% (active); `Oc1ccc(-c2cccc(-c3ccc(O)cc3)c2)cc1`: 2.72% (inactive).
Next, `Cc1ccc(S(=O)(=O)N2C[C@@H](C)[C@]3(C2)[C@H](O)[C@H](OC(=O)NCc2ccccc2)C[C@H]2C(=O)N(c4ccccc4)C(=O)[C@H]23)cc1`: 0.21% (inactive); `O=C(CNC(=O)N1CC(=O)Nc2ccccc21)Nc1ccc(Br)cc1F`: 0.45% (inactive); `CN(CC(=O)O)C(=O)c1ccccc1`: 5.67% (active).
Next, `CCn1c(COc2ccccc2)nnc1SCC(=O)Nc1ccc2c(c1)OCCO2`: -0.24% (inactive).
Turning to `O=C(NC1CCCCCCC1)c1cccs1`, the inhibition was 0.85% (inactive).
As to `O=C(N=C1SC2CS(=O)(=O)CC2N1Cc1ccccc1)c1ccccc1` (centres undefined), the inhibition is 4.11% (inactive).
In the case of `COc1ccccc1-c1n[nH]nc1C1=CC(=O)CC(C)(C)C1` it was 1.58% (inactive).
